In PubChem BioAssay:
Active and inactive are the calls of the source. No rule for the calls is given here.

Target: Pantothenate synthetase (Mycobacterium tuberculosis (strain ATCC 25618 / H37Rv)) (UniProt P9WIL5)
Test: Recombinant Mtb pantothenate synthetase (PanC) inhibitors, coupled enzyme, confirmatory (AID 375);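 also: 0% = full reaction with vehicle and 100% = no enzyme background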
Details: coupled enzyme assay; at 10 µM, hits give high values

Chain of Pantothenate synthetase (Mycobacterium tuberculosis (strain ATCC 25618 / H37Rv)) (P9WIL5 whole entry, looked up): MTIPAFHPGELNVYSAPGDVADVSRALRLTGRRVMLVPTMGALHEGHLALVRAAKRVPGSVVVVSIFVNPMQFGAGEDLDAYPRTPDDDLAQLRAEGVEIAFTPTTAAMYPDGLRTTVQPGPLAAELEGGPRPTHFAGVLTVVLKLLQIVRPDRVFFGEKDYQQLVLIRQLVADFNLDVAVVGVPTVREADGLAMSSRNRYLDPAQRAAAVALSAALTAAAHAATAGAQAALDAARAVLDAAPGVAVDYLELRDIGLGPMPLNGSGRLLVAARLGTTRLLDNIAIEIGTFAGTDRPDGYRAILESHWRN

SMILES	inhibition
O=C(Nc1cccc(NC(=O)c2ccco2)c1)c1ccc2c(c1)OCO2	0% (inactive)
C=CCc1cccc2cc(C(=O)NCc3cccnc3)c(=O)oc12	1% (inactive)
O=C(Cn1ncc2c(=O)oc3ccccc3c21)NCCCN1CCCC1=O	0% (inactive)
CCn1c(C)c(CCC(=O)O)c(=O)n2nc(-c3ccccc3OC)cc12	0% (inactive)
CC1=C(C(=O)Nc2ccccc2C)C2(CCCC2)C(C(N)=O)C(=O)N1 (stereo not given)	0% (inactive)
CC(NC(=O)NC12CC3CC(CC(C3)C1)C2)C1CCCO1 (stereo not given)	5% (inactive)
CCn1cc(C(=O)OCC(=O)OC2CC(C)CCC2C(C)C)c(=O)c2ccc(C)nc21 (stereo not given)	5% (inactive)
Cc1c(C=NCCOCc2ccccc2)cnn1C	0% (inactive)
COc1ccccc1OCC(=O)N1CCNC1=O	0% (inactive)
O=C(Oc1ccc2ccc(OC(=O)N3CCOCC3)cc2c1)N1CCOCC1	0% (inactive)
O=C(CCCn1c(=O)c2sccc2n(Cc2cc(=O)n3ccccc3n2)c1=O)NCc1ccco1	0% (inactive)
O=C(Nc1ccc(S(=O)(=O)NC2CCCC2)cc1)c1cnccn1	0% (inactive)
CC1CCc2cc(F)cc3c(=O)c(C(=O)O)cn1c23 (stereo not given)	2% (inactive)
Cc1ccccc1OCCCN1C(=O)C(=O)c2cccc(C)c21	0% (inactive)
CCOC(=O)c1ccc(NC(=O)NC(C)C2CCCO2)cc1 (stereo not given)	0% (inactive)
CCn1cc(C(=O)NCC2COc3ccccc3O2)c2cc(OC)c(OC)cc2c1=O (stereo not given)	11% (inactive)
CC1CCc2nn(CC(=O)NCc3ccc4c(c3)OCO4)cc2C1 (stereo not given)	1% (inactive)
O=C(NCc1cccs1)C1CC(c2ccccc2O)=NO1 (stereo not given)	5% (inactive)
CCc1nc(SCc2cc(Cl)ccc2OC)n[nH]1	0% (inactive)
CCCN(S(=O)(=O)c1ccc(OCC)cc1)S(=O)(=O)c1cccs1	0% (inactive)

SMILES	inhibition
CNC(=O)CSc1nc2c(c(=O)n(C)c(=O)n2C)n1Cc1ccc(C)cc1	0% (inactive)
COC(=O)c1ccc(NC2(C#N)C(=O)Nc3ccccc32)cc1 (stereo not given)	0% (inactive)
CC(C)c1nnc(NC(=O)c2cnccn2)s1	0% (inactive)
CCOC(=O)C1=C(N)c2ccccc2CC1C(C)C (stereo not given)	0% (inactive)
CCOC(=O)c1[nH]c2ccc(Br)cc2c1NC(=O)CCN1CCC(C(=O)OCC)CC1	0% (inactive)
COc1ccc(-c2nnc(SCC(=O)NC(=O)NCc3ccco3)o2)cc1	0% (inactive)
COc1cccc(C2C3=C(N=C4SCC(=O)N42)c2ccccc2CC3)c1OC (stereo not given)	4% (inactive)
CC(C)(C)C(=O)Cn1c[n+](N)cn1	1% (inactive)
O=C(Nc1cccc(C(F)(F)F)c1)c1ccco1	0% (inactive)
O=C(NCc1ccco1)C1CC(=O)N(c2ccc(F)cc2)C1 (stereo not given)	4% (inactive)
CCOc1ccc(N(CC(=O)Nc2ccc(C)c(C)c2)S(=O)(=O)c2c(C)noc2C)cc1	0% (inactive)
CCC(C)NC(=O)CCNS(=O)(=O)c1ccc(Br)cc1 (stereo not given)	0% (inactive)
COc1ccc(OC)c(NC(=O)CSc2ncccc2C(=O)O)c1	0% (inactive)
COc1ccc(OCCC(=O)NCc2ccccc2)cc1	0% (inactive)
COc1ccc(N(C(=O)c2ccco2)C(C(=O)NC2CCCC2)c2ccc(N(C)C)cc2)cc1OC (stereo not given)	1% (inactive)
O=C(CN1C(=O)C2C3C=CC(C3)C2C1=O)NCc1ccc2c(c1)OCO2 (stereo not given)	0% (inactive)
CC(=O)Nc1cccc(NC(=O)c2ccco2)c1	0% (inactive)
CCCOc1ccc(/C(O)=C2/C(=O)C(=O)N(CCCOC)C2c2ccncc2)cc1 (stereo not given)	4% (inactive)
O=C(NC1CCCc2ccccc21)c1ccc(CNc2c(N3CCOCC3)c(=O)c2=O)cc1 (stereo not given)	0% (inactive)
Cc1cccc2cc(CN(Cc3nnnn3C3CCCC3)C3CCCCC3)c(=O)[nH]c12	4% (inactive)
